Reference: PubChem BioAssay AID1159580 (chemical genetic matrix, 2015)
In all, about 5,500 compounds went through this assay and about 2,000 (36%) were called active. Roughly 18% stayed inconclusive and do not appear here. No stated cut-off is given here; in the data, active means normalized growth mostly below about 0.91 (no sharp cut-off); inconclusive means no clear call, values can overlap the other calls; inactive means mostly above about 0.92. The list shows a part of the results.

Test: chemical genetic growth profiling, strain panel (AID 1159580);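 further: tested at 20 µM; growth read once vehicle control cultures reached saturation at 30 °C; 1 = growth at the plate median or of vehicle wells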
Details: growth OD

Measured: normalized growth

Cc1ccc(Cl)c(Nc2ccccc2C(=O)O)c1Cl
inactive: S. cerevisiae deletion strains, locus YJR066W, strain TOR1, stronger effect = lower value 0.963 | S. cerevisiae deletion strains, locus YKL009W, strain mrt4, stronger effect = lower value 0.97 | S. cerevisiae deletion strains, locus YKL068W, stronger effect = lower value 0.975 | S. cerevisiae deletion strains, locus YKL085W, strain MDH1 (second series), stronger effect = lower value 0.957 | S. cerevisiae deletion strains, locus YKL085W, strain MDH1, stronger effect = lower value 0.957 | S. cerevisiae deletion strains, locus YLR058C, strain SHM2, stronger effect = lower value 0.895 | S. cerevisiae deletion strains, locus YLR113W, strain HOG1, stronger effect = lower value 1.02 | S. cerevisiae deletion strains, locus YLR357W, strain rsc2, stronger effect = lower value 0.994 | S. cerevisiae deletion strains, locus YMR307W, strain GAS1, stronger effect = lower value 0.638 | S. cerevisiae deletion strains, locus YNL067W, strain RPL9B, stronger effect = lower value 0.92 | S. cerevisiae deletion strains, locus YNL153C, strain GIM3, stronger effect = lower value 0.898 | S. cerevisiae deletion strains, locus YNL183C, strain NPR1, stronger effect = lower value 0.992 | S. cerevisiae deletion strains, locus YNL233W, strain BNI4, stronger effect = lower value 0.913 | S. cerevisiae deletion strains, locus YNL248C, strain rpa49, stronger effect = lower value 0.931 | S. cerevisiae deletion strains, locus YNL250W, strain rad50, stronger effect = lower value 0.993 | S. cerevisiae deletion strains, locus YNL271C, strain bni1, stronger effect = lower value 0.955 | S. cerevisiae deletion strains, locus YNL298W, strain CLA4, stronger effect = lower value 0.932 | S. cerevisiae deletion strains, locus YOL006C, strain TOP1, stronger effect = lower value 0.697 | S. cerevisiae deletion strains, locus YOL012C, strain htz1 0.653 | S. cerevisiae deletion strains, locus YOR001W, strain rrp6, stronger effect = lower value 0.95 | S. cerevisiae deletion strains, locus YOR080W, strain dia2, stronger effect = lower value 0.914 | S. cerevisiae deletion strains, locus YOR083W, strain WHI5 (second series), stronger effect = lower value 0.971 | S. cerevisiae deletion strains, locus YOR136W, strain idh2, stronger effect = lower value 0.953 | S. cerevisiae deletion strains, locus YOR231W, strain MKK1, stronger effect = lower value 1.01 | S. cerevisiae deletion strains, locus YPL106C, strain sse1, stronger effect = lower value 1.04 | S. cerevisiae deletion strains, locus YPL256C, strain CLN2, stronger effect = lower value 0.996 | S. cerevisiae deletion strains, locus YPR141C, strain kar3, stronger effect = lower value 0.963
active: S. cerevisiae deletion strains, locus YJR075W, strain HOC1, stronger effect = lower value 0.877 | S. cerevisiae deletion strains, locus YKL160W, strain elf1, stronger effect = lower value 0.824 | S. cerevisiae deletion strains, locus YKR001C, strain vps1, stronger effect = lower value 0.581 | S. cerevisiae deletion strains, locus YKR026C, strain gcn3, stronger effect = lower value 0.893 | S. cerevisiae deletion strains, locus YKR091W, strain srl3, stronger effect = lower value 0.879 | S. cerevisiae deletion strains, locus YLL001W, strain dnm1, stronger effect = lower value 0.815 | S. cerevisiae deletion strains, locus YLL026W, stronger effect = lower value 0.893 | S. cerevisiae deletion strains, locus YLL041C, strain sdh2, stronger effect = lower value 0.886 | S. cerevisiae deletion strains, locus YLR027C, strain aat2, stronger effect = lower value 0.907 | S. cerevisiae deletion strains, locus YLR039C, strain RIC1, stronger effect = lower value 0.399 | S. cerevisiae deletion strains, locus YLR102C, strain apc9, stronger effect = lower value 0.887 | S. cerevisiae deletion strains, locus YLR221C, strain rsa3, stronger effect = lower value 0.809 | S. cerevisiae deletion strains, locus YLR258W, strain gsy2, stronger effect = lower value 0.852 | S. cerevisiae deletion strains, locus YLR262C, strain YPT6 (second series), stronger effect = lower value 0.499 | S. cerevisiae deletion strains, locus YLR262C, strain YPT6, stronger effect = lower value 0.492 | S. cerevisiae deletion strains, locus YLR268W, strain sec22, stronger effect = lower value 0.77 | S. cerevisiae deletion strains, locus YLR320W, strain mms22, stronger effect = lower value 0.659 | S. cerevisiae deletion strains, locus YLR330W, strain CHS5, stronger effect = lower value 0.893 | S. cerevisiae deletion strains, locus YLR342W, strain FKS1 (second series), stronger effect = lower value 0.789 | S. cerevisiae deletion strains, locus YLR342W, strain FKS1, stronger effect = lower value 0.857 | S. cerevisiae deletion strains, locus YLR370C, strain arc18, stronger effect = lower value 0.83 | S. cerevisiae deletion strains, locus YLR371W, strain rom2, stronger effect = lower value 0.894 | S. cerevisiae deletion strains, locus YLR384C, strain iki3, stronger effect = lower value 0.893 | S. cerevisiae deletion strains, locus YLR418C, strain cdc73, stronger effect = lower value 0.649 | S. cerevisiae deletion strains, locus YML016C, strain PPZ1, stronger effect = lower value 0.894 | S. cerevisiae deletion strains, locus YML032C, strain rad52, stronger effect = lower value 0.862 | S. cerevisiae deletion strains, locus YML120C, strain ndi1, stronger effect = lower value 0.795 | S. cerevisiae deletion strains, locus YML124C, strain tub3, stronger effect = lower value 0.888 | S. cerevisiae deletion strains, locus YMR058W, strain fet3, stronger effect = lower value 0.866 | S. cerevisiae deletion strains, locus YMR078C, strain ctf18, stronger effect = lower value 0.896 | S. cerevisiae deletion strains, locus YMR125W, strain sto1, stronger effect = lower value 0.854 | S. cerevisiae deletion strains, locus YMR129W, stronger effect = lower value 0.889 | S. cerevisiae deletion strains, locus YMR205C, strain PFK2, stronger effect = lower value 0.737 | S. cerevisiae deletion strains, locus YMR223W, strain ubp8, stronger effect = lower value 0.82 | S. cerevisiae deletion strains, locus YMR231W, strain pep5, stronger effect = lower value 0.843 | S. cerevisiae deletion strains, locus YMR263W, strain SAP30, stronger effect = lower value 0.873 | S. cerevisiae deletion strains, locus YNL071W, strain lat1, stronger effect = lower value 0.702 | S. cerevisiae deletion strains, locus YNL175C, strain NOP13, stronger effect = lower value 0.907 | S. cerevisiae deletion strains, locus YNL197C, strain WHI3, stronger effect = lower value 0.893 | S. cerevisiae deletion strains, locus YNL209W, strain ssb2, stronger effect = lower value 0.917 | S. cerevisiae deletion strains, locus YNL224C, strain SQS1, stronger effect = lower value 0.915 | S. cerevisiae deletion strains, locus YNL307C, strain MCK1, stronger effect = lower value 0.645 | S. cerevisiae deletion strains, locus YNL322C, strain KRE1 (second series), stronger effect = lower value 0.903 | S. cerevisiae deletion strains, locus YNL322C, strain KRE1, stronger effect = lower value 0.893 | S. cerevisiae deletion strains, locus YNR049C, strain mso1, stronger effect = lower value 0.885 | S. cerevisiae deletion strains, locus YNR052C, strain pop2, stronger effect = lower value 0.835 | S. cerevisiae deletion strains, locus YOL147C, strain pex11, stronger effect = lower value 0.868 | S. cerevisiae deletion strains, locus YOR061W, strain CKA2, stronger effect = lower value 0.882 | S. cerevisiae deletion strains, locus YOR069W, strain VPS5, stronger effect = lower value 0.891 | S. cerevisiae deletion strains, locus YOR070C, strain gyp1, stronger effect = lower value 0.864 | S. cerevisiae deletion strains, locus YOR083W, strain WHI5, stronger effect = lower value 0.868 | S. cerevisiae deletion strains, locus YOR106W, strain vam3, stronger effect = lower value 0.85 | S. cerevisiae deletion strains, locus YOR144C, strain elg1, stronger effect = lower value 0.898 | S. cerevisiae deletion strains, locus YOR184W, strain ser1, stronger effect = lower value 0.621 | S. cerevisiae deletion strains, locus YOR265W, strain rbl2, stronger effect = lower value 0.892 | S. cerevisiae deletion strains, locus YOR270C, strain vph1, stronger effect = lower value 0.617 | S. cerevisiae deletion strains, locus YOR290C, strain snf2, stronger effect = lower value 0.746 | S. cerevisiae deletion strains, locus YOR316C, strain cot1, stronger effect = lower value 0.881 | S. cerevisiae deletion strains, locus YPL051W, strain arl3, stronger effect = lower value 0.771 | S. cerevisiae deletion strains, locus YPL078C, strain atp4, stronger effect = lower value 0.774 | S. cerevisiae deletion strains, locus YPL240C, strain hsp82, stronger effect = lower value 0.879 | S. cerevisiae deletion strains, locus YPL241C, strain CIN2, stronger effect = lower value 0.943 | S. cerevisiae deletion strains, locus YPR119W, strain clb2, stronger effect = lower value 0.87 | S. cerevisiae deletion strains, locus YPR163C, strain tif3, stronger effect = lower value 0.903 | S. cerevisiae deletion strains, locus YPR167C, strain met16, stronger effect = lower value 0.882 | S. cerevisiae deletion strains, strain wtn01, stronger effect = lower value 0.859 | S. cerevisiae strains, strain wild type, stronger effect = lower value 0.888
